# About 2,000 (36%) of roughly 5,500 compounds were called active. Inconclusive results (about 18%) are left out. This is one part of the list. Values without a mark were called inactive. No stated cut-off is given here; in the data, active means normalized growth mostly below about 0.91 (no sharp cut-off); inconclusive means no clear call, values can overlap the other calls; inactive means mostly above about 0.92.
# Experiment: chemical genetic growth profiling, strain panel (AID 1159580);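 further: tested at 20 µM; growth read once vehicle control cultures reached saturation at 30 °C; 1 = growth at the plate median or of vehicle wells; lower values mean less growth of the strain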
# Settings: growth OD
smiles,measurement,setting,value
Cc1cc(C(C)(C)C)c(O)c(C(C)(C)C)c1,normalized growth,"S. cerevisiae deletion strains, locus YJR075W, strain HOC1, active compounds read low",0.929
same,normalized growth,"S. cerevisiae deletion strains, locus YKL009W, strain mrt4, active compounds read low",1
same,normalized growth,"S. cerevisiae deletion strains, locus YKL068W, active compounds read low",0.978
same,normalized growth,"S. cerevisiae deletion strains, locus YKL085W, strain MDH1 (second series), active compounds read low",1
same,normalized growth,"S. cerevisiae deletion strains, locus YKL085W, strain MDH1, active compounds read low",1
same,normalized growth,"S. cerevisiae deletion strains, locus YKL160W, strain elf1, active compounds read low",1
same,normalized growth,"S. cerevisiae deletion strains, locus YKL190W, strain CNB1, active compounds read low",0.96
same,normalized growth,"S. cerevisiae deletion strains, locus YKR001C, strain vps1, active compounds read low",0.927
same,normalized growth,"S. cerevisiae deletion strains, locus YKR026C, strain gcn3, active compounds read low",0.978
same,normalized growth,"S. cerevisiae deletion strains, locus YKR091W, strain srl3, active compounds read low",0.986
same,normalized growth,"S. cerevisiae deletion strains, locus YLL001W, strain dnm1, active compounds read low",0.99
same,normalized growth,"S. cerevisiae deletion strains, locus YLL026W, active compounds read low",0.954
same,normalized growth,"S. cerevisiae deletion strains, locus YLL041C, strain sdh2, active compounds read low",0.978
same,normalized growth,"S. cerevisiae deletion strains, locus YLR027C, strain aat2, active compounds read low",0.932
same,normalized growth,"S. cerevisiae deletion strains, locus YLR039C, strain RIC1, active compounds read low",0.861
same,normalized growth,"S. cerevisiae deletion strains, locus YLR058C, strain SHM2, active compounds read low",0.964
same,normalized growth,"S. cerevisiae deletion strains, locus YLR102C, strain apc9, active compounds read low",0.989
same,normalized growth,"S. cerevisiae deletion strains, locus YLR113W, strain HOG1, active compounds read low",0.85 (active)
same,normalized growth,"S. cerevisiae deletion strains, locus YLR221C, strain rsa3, active compounds read low",0.853 (active)
same,normalized growth,"S. cerevisiae deletion strains, locus YLR258W, strain gsy2, active compounds read low",0.997
same,normalized growth,"S. cerevisiae deletion strains, locus YLR262C, strain YPT6 (second series), active compounds read low",0.956
same,normalized growth,"S. cerevisiae deletion strains, locus YLR262C, strain YPT6, active compounds read low",0.85
same,normalized growth,"S. cerevisiae deletion strains, locus YLR268W, strain sec22, active compounds read low",0.944
same,normalized growth,"S. cerevisiae deletion strains, locus YLR320W, strain mms22, active compounds read low",0.904
same,normalized growth,"S. cerevisiae deletion strains, locus YLR330W, strain CHS5, active compounds read low",0.99
same,normalized growth,"S. cerevisiae deletion strains, locus YLR342W, strain FKS1 (second series), active compounds read low",1.09
same,normalized growth,"S. cerevisiae deletion strains, locus YLR342W, strain FKS1, active compounds read low",0.975
same,normalized growth,"S. cerevisiae deletion strains, locus YLR357W, strain rsc2, active compounds read low",0.966
same,normalized growth,"S. cerevisiae deletion strains, locus YLR370C, strain arc18, active compounds read low",0.986
same,normalized growth,"S. cerevisiae deletion strains, locus YLR371W, strain rom2, active compounds read low",1.01
same,normalized growth,"S. cerevisiae deletion strains, locus YLR384C, strain iki3, active compounds read low",0.971
same,normalized growth,"S. cerevisiae deletion strains, locus YLR418C, strain cdc73, active compounds read low",0.855
same,normalized growth,"S. cerevisiae deletion strains, locus YML016C, strain PPZ1, active compounds read low",0.997
same,normalized growth,"S. cerevisiae deletion strains, locus YML032C, strain rad52, active compounds read low",0.973
same,normalized growth,"S. cerevisiae deletion strains, locus YML120C, strain ndi1, active compounds read low",0.938
same,normalized growth,"S. cerevisiae deletion strains, locus YML124C, strain tub3, active compounds read low",0.995
same,normalized growth,"S. cerevisiae deletion strains, locus YMR058W, strain fet3, active compounds read low",0.968
same,normalized growth,"S. cerevisiae deletion strains, locus YMR078C, strain ctf18, active compounds read low",0.995
same,normalized growth,"S. cerevisiae deletion strains, locus YMR125W, strain sto1, active compounds read low",0.989
same,normalized growth,"S. cerevisiae deletion strains, locus YMR129W, active compounds read low",1
same,normalized growth,"S. cerevisiae deletion strains, locus YMR205C, strain PFK2, active compounds read low",0.998
same,normalized growth,"S. cerevisiae deletion strains, locus YMR223W, strain ubp8, active compounds read low",0.958
same,normalized growth,"S. cerevisiae deletion strains, locus YMR231W, strain pep5, active compounds read low",0.989
same,normalized growth,"S. cerevisiae deletion strains, locus YMR263W, strain SAP30, active compounds read low",0.898
same,normalized growth,"S. cerevisiae deletion strains, locus YMR307W, strain GAS1, active compounds read low",0.901
same,normalized growth,"S. cerevisiae deletion strains, locus YNL067W, strain RPL9B, active compounds read low",0.926
same,normalized growth,"S. cerevisiae deletion strains, locus YNL071W, strain lat1, active compounds read low",0.997
same,normalized growth,"S. cerevisiae deletion strains, locus YNL128W, strain TEP1, active compounds read low",0.874
same,normalized growth,"S. cerevisiae deletion strains, locus YNL153C, strain GIM3, active compounds read low",0.917
same,normalized growth,"S. cerevisiae deletion strains, locus YNL183C, strain NPR1, active compounds read low",0.938
same,normalized growth,"S. cerevisiae deletion strains, locus YNL209W, strain ssb2, active compounds read low",0.993
same,normalized growth,"S. cerevisiae deletion strains, locus YNL233W, strain BNI4, active compounds read low",0.844 (active)
same,normalized growth,"S. cerevisiae deletion strains, locus YNL248C, strain rpa49, active compounds read low",0.904
same,normalized growth,"S. cerevisiae deletion strains, locus YNL250W, strain rad50, active compounds read low",0.993
same,normalized growth,"S. cerevisiae deletion strains, locus YNL271C, strain bni1, active compounds read low",1
same,normalized growth,"S. cerevisiae deletion strains, locus YNL298W, strain CLA4, active compounds read low",0.962
same,normalized growth,"S. cerevisiae deletion strains, locus YNL307C, strain MCK1, active compounds read low",0.98
same,normalized growth,"S. cerevisiae deletion strains, locus YNL322C, strain KRE1 (second series), active compounds read low",1.01
same,normalized growth,"S. cerevisiae deletion strains, locus YNL322C, strain KRE1, active compounds read low",0.975
same,normalized growth,"S. cerevisiae deletion strains, locus YNR049C, strain mso1, active compounds read low",0.982
same,normalized growth,"S. cerevisiae deletion strains, locus YNR052C, strain pop2, active compounds read low",1
same,normalized growth,"S. cerevisiae deletion strains, locus YOL006C, strain TOP1, active compounds read low",0.888
same,normalized growth,"S. cerevisiae deletion strains, locus YOL012C, strain htz1",2.14 [resistant] (active)
same,normalized growth,"S. cerevisiae deletion strains, locus YOL147C, strain pex11, active compounds read low",0.996
same,normalized growth,"S. cerevisiae deletion strains, locus YOR001W, strain rrp6, active compounds read low",0.916
same,normalized growth,"S. cerevisiae deletion strains, locus YOR061W, strain CKA2, active compounds read low",0.966
same,normalized growth,"S. cerevisiae deletion strains, locus YOR069W, strain VPS5, active compounds read low",0.997
same,normalized growth,"S. cerevisiae deletion strains, locus YOR070C, strain gyp1, active compounds read low",0.957
same,normalized growth,"S. cerevisiae deletion strains, locus YOR080W, strain dia2, active compounds read low",0.99
same,normalized growth,"S. cerevisiae deletion strains, locus YOR083W, strain WHI5, active compounds read low",0.986
same,normalized growth,"S. cerevisiae deletion strains, locus YOR106W, strain vam3, active compounds read low",0.966
same,normalized growth,"S. cerevisiae deletion strains, locus YOR136W, strain idh2, active compounds read low",0.974
same,normalized growth,"S. cerevisiae deletion strains, locus YOR144C, strain elg1, active compounds read low",0.987
same,normalized growth,"S. cerevisiae deletion strains, locus YOR184W, strain ser1, active compounds read low",1.01
same,normalized growth,"S. cerevisiae deletion strains, locus YOR231W, strain MKK1, active compounds read low",0.916
same,normalized growth,"S. cerevisiae deletion strains, locus YOR265W, strain rbl2, active compounds read low",0.992
same,normalized growth,"S. cerevisiae deletion strains, locus YOR270C, strain vph1, active compounds read low",0.84
same,normalized growth,"S. cerevisiae deletion strains, locus YOR290C, strain snf2, active compounds read low",0.954
same,normalized growth,"S. cerevisiae deletion strains, locus YOR316C, strain cot1, active compounds read low",0.992
same,normalized growth,"S. cerevisiae deletion strains, locus YPL051W, strain arl3, active compounds read low",0.954
same,normalized growth,"S. cerevisiae deletion strains, locus YPL055C, strain LGE1, active compounds read low",0.798
same,normalized growth,"S. cerevisiae deletion strains, locus YPL078C, strain atp4, active compounds read low",0.99
same,normalized growth,"S. cerevisiae deletion strains, locus YPL106C, strain sse1, active compounds read low",0.917
same,normalized growth,"S. cerevisiae deletion strains, locus YPL240C, strain hsp82, active compounds read low",0.985
same,normalized growth,"S. cerevisiae deletion strains, locus YPL241C, strain CIN2, active compounds read low",0.98
same,normalized growth,"S. cerevisiae deletion strains, locus YPL256C, strain CLN2, active compounds read low",0.922
same,normalized growth,"S. cerevisiae deletion strains, locus YPR119W, strain clb2, active compounds read low",0.995
same,normalized growth,"S. cerevisiae deletion strains, locus YPR141C, strain kar3, active compounds read low",0.97
same,normalized growth,"S. cerevisiae deletion strains, locus YPR163C, strain tif3, active compounds read low",0.981
same,normalized growth,"S. cerevisiae deletion strains, locus YPR167C, strain met16, active compounds read low",0.985
same,normalized growth,"S. cerevisiae deletion strains, strain wtn01, active compounds read low",0.938
same,normalized growth,"S. cerevisiae strains, strain wild type, active compounds read low",0.933

# Reference: PubChem BioAssay AID1159580 (chemical genetic matrix, 2015)
